3CLpro inhibitor = SARS-CoV 3CLpro protease inhibition; P0C6X7; recombinant SARS-CoV 3CLpro, quenched FRET peptide cleavage; inhibition, % at 6 µM; hit rate 0.14% among 290,000; AID 1706; in the data active = inhibition above about 12%
PrP UTR inh = inhibition of PrP 5' UTR reporter expression; inhibition, % (test concentration not listed); AID 488862; cell-based PrP 5' UTR mRNA reporter, plate reader; hit rate 0.35% among 340,000; in the data active = inhibition above about 52%; note: 0 = median of the neutral control wells
SSB-PriA inh = inhibitors of Klebsiella pneumoniae PriA binding to SSB C-terminal tail. hit rate 0.6% among 430,000. AID 1272365. inhibition, % at 33 µM. AlphaScreen SSBct-PriA binding, biotinylated peptide; in the data active = inhibition mostly above about 37%, no sharp cut-off; inactive = mostly below about 20%;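 note: plate controls were negative control peptide for no effect and reference peptide for full effect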
BH1578 lux ind = inducers of Vibrio cholerae quorum light production without autoinducers | V. cholerae BH1578 lux reporter, luminescence, 6 h | activation, % at 18.7 µM | hit rate 0.16% among 350,000; in the data active = activation mostly above about 9.7%, no sharp cut-off; inconclusive = no clear call, values can overlap the other calls; inactive = mostly below about 3.7%
PfHsp40 yeast = restores yeast growth despite PfHsp40 toxicity; hit rate 0.68% among 340,000; AID 504582; S. cerevisiae expressing PfHsp40, growth rescue, ATP luminescence; growth rescue, % at 12.5 µM; in the data active = growth rescue above about 28%, passing the limit was not always enough; inconclusive = no clear call, values can overlap the other calls;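 note: yeast W303a lacking pdr1 and pdr3 grown in galactose medium; growth measured after three days at 30 °C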
PrPC surface inh = cell surface PrPC inhibition, primary TR-FRET screen. TR-FRET read-out. hit rate 0.43% among 370,000. inhibition, % at 13.8 µM. AID 720596. P04156; in the data active = inhibition above about 24%; note: 0% = median of the test wells and 100% = reference compound wells
An asterisk follows results filed as active; ! = not confirmed by another sample. Most compounds without a hit are left out; they make up all but 1.6% or so of the library.

For O=c1[nH]cc(F)c(=O)[nH]1 the results were 3CLpro inhibitor -2, PrP UTR inh -11, SSB-PriA inh 0, BH1578 lux ind inactive, PfHsp40 yeast 256*! and PrPC surface inh 1.
Screening COc1ccc(N/N=C(\C#N)C(N)=O)cc1 returned 3CLpro inhibitor 0, PrP UTR inh -21, BH1578 lux ind 0, PfHsp40 yeast 47* and PrPC surface inh -9.
Screening CC(=O)c1ccc(NC(=O)c2ccc(NC(=O)c3ccco3)cc2)cc1 returned 3CLpro inhibitor 2, PrP UTR inh -2, SSB-PriA inh 14, BH1578 lux ind -2 and PfHsp40 yeast -1.
`COc1cc(NC(=O)c2cc(C)on2)cc(C(=O)Nc2cccc(C(F)(F)F)c2)c1` gave PrP UTR inh -15, SSB-PriA inh 1, BH1578 lux ind -1, PfHsp40 yeast 50* and PrPC surface inh 12.
NC(=O)c1ccsc1NC(=O)/C=C/c1ccccc1 was read as SSB-PriA inh -18.
Screening COc1cccc(-c2nc(CCN)no2)c1OC returned SSB-PriA inh -2.
Screening Clc1cc(-c2ccccn2)nc(-c2ccccn2)c1 returned SSB-PriA inh 64*.
`COc1ccc(-c2ccnc(SCC(=O)c3ccc4c(c3)OCO4)n2)cc1` gave SSB-PriA inh -3.
For O=C(CSc1n[nH]c(-c2ccccn2)n1)Nc1ccccc1F the results were 3CLpro inhibitor 2, PrP UTR inh -13, SSB-PriA inh 50*, BH1578 lux ind -1, PfHsp40 yeast 0 and PrPC surface inh -7.
`CCN1/C(=C/c2ccc3ccccc3[n+]2CC)C=Cc2ccccc21` gave 3CLpro inhibitor -4, PrP UTR inh 28, SSB-PriA inh 48, BH1578 lux ind 0, PfHsp40 yeast 166* and PrPC surface inh -56.
Screening O=C(O)c1ccc(N/N=C/c2cccc(C(F)(F)F)c2)cc1 returned 3CLpro inhibitor 9, PrP UTR inh -72, BH1578 lux ind inactive, PfHsp40 yeast 64* and PrPC surface inh 16.
NS(=O)(=O)c1ccc(NC(=O)CN2CC(=O)Oc3ccccc32)cc1 was read as SSB-PriA inh 94*.
Screening COC(=O)c1ccc(S(=O)(=O)N2CC[C@H](S(=O)(=O)c3ccc(Cl)cc3)C2)cc1 returned SSB-PriA inh 1.
Screening O=C(Cc1ccccc1)Nc1ccc(Nc2ccc(-n3cccn3)nn2)cc1 returned SSB-PriA inh 52*.
Cc1ccc2sc(NC(=O)CN3C(=O)CCC3=O)nc2c1C was read as 3CLpro inhibitor 5, PrP UTR inh -16, SSB-PriA inh 104*, BH1578 lux ind 0, PfHsp40 yeast 1 and PrPC surface inh 5.
`CC(C)(C)c1cc(C(c2cccnc2)N2CCN(CCO)CC2)cc(C(C)(C)C)c1O` (configuration not stated) gave 3CLpro inhibitor 1, PrP UTR inh -19, SSB-PriA inh 1, BH1578 lux ind inactive, PfHsp40 yeast 30* and PrPC surface inh 8.
Cc1ccc(NC(=O)c2cc3ccccc3o2)cc1S(=O)(=O)N(C)C was read as 3CLpro inhibitor 1, PrP UTR inh -98, SSB-PriA inh -13, BH1578 lux ind -3, PfHsp40 yeast 1 and PrPC surface inh 0.
`COc1nn(C)cc1C(=O)N1CCN(C(=O)c2cnn3c2CCCC3)CC1` gave SSB-PriA inh 11.
For CCSc1nnc(NC(=O)c2cccc(S(=O)(=O)N(C)c3ccccc3)c2)s1 the results were 3CLpro inhibitor -1, PrP UTR inh -16, SSB-PriA inh -17, BH1578 lux ind 5, PfHsp40 yeast 30* and PrPC surface inh 7.
For Cc1ccc(N)cc1S(=O)(=O)N1CCCCC1 the results were SSB-PriA inh 2.
For CN(C)S(=O)(=O)Oc1cccc(C(=O)Nc2ccc(Cl)c(Cl)c2)c1 the results were 3CLpro inhibitor 4, PrP UTR inh -110, SSB-PriA inh -34, BH1578 lux ind 1, PfHsp40 yeast 233* and PrPC surface inh 23.
`COc1cc(=O)n(-c2ccc(C)cc2)nc1C(=O)Nc1ccc(Br)cc1F` gave SSB-PriA inh -8.
`COc1ccc(NS(=O)(=O)c2ccc(OC)c(N(C)S(=O)(=O)c3ccc(Cl)cc3)c2)cc1` gave 3CLpro inhibitor 2, PrP UTR inh -29, SSB-PriA inh 2, BH1578 lux ind 1, PfHsp40 yeast 2 and PrPC surface inh 13.
`C=CCn1c(COc2ccccc2)nnc1SCC(=O)N/N=C/c1cc(Cl)ccc1O` gave 3CLpro inhibitor -5, PrP UTR inh -13, BH1578 lux ind -1, PfHsp40 yeast 44* and PrPC surface inh -1.
Screening [O-][N+]1=c2ccc(Nc3ccccc3)cc2=NC12CCCCC2 returned 3CLpro inhibitor 4, PrP UTR inh -14, SSB-PriA inh 57*, BH1578 lux ind -1, PfHsp40 yeast 0 and PrPC surface inh -10.
O=S(=O)(Nc1nc2ccccc2nc1N1CCc2ccccc2C1)c1ccc(Cl)cc1 was read as 3CLpro inhibitor 6, PrP UTR inh -35, SSB-PriA inh -5, BH1578 lux ind 0, PfHsp40 yeast 1 and PrPC surface inh 2.
Cc1nc(N)nc(N)c1/C=C/C(C)(C)c1ccc(Cl)cc1 was read as 3CLpro inhibitor 0, PrP UTR inh 50, SSB-PriA inh -7, BH1578 lux ind 0, PfHsp40 yeast 151* and PrPC surface inh 21.
Cc1ccc2c(C)c(C(=O)N(Cc3ccc(N(C)C)cc3)C3CCS(=O)(=O)C3)oc2c1 (configuration not stated) was read as 3CLpro inhibitor -3, PrP UTR inh -11, SSB-PriA inh 39*, BH1578 lux ind 0, PfHsp40 yeast 1 and PrPC surface inh 4.
Screening COc1cc(C=NNC(=O)c2cnccn2)cc(OC)c1OC returned SSB-PriA inh -5.
`CN1CCN(c2nc(-c3ccccn3)nc3ccccc23)CC1` gave 3CLpro inhibitor 2, PrP UTR inh 0, SSB-PriA inh 46*, BH1578 lux ind -1, PfHsp40 yeast 0 and PrPC surface inh -7.
Screening O=C(c1ccc(Cl)cc1Cl)N1CCC(Oc2cnccn2)CC1 returned SSB-PriA inh 2.
`O=C(Cc1cc(-c2ccc(F)cc2)on1)NCc1ccccc1Cl` gave SSB-PriA inh -5.
COC(=O)C1=C(C)NC(=S)NC1c1ccc(-c2cccc(Cl)c2)o1 (configuration not stated) was read as 3CLpro inhibitor 4, PrP UTR inh 2, SSB-PriA inh -2, BH1578 lux ind inactive, PfHsp40 yeast 0 and PrPC surface inh 6.
For Cc1cc(C)nc(SCc2cc(=O)c(OC(=O)c3ccc4c(c3)OCO4)co2)n1 the results were SSB-PriA inh -7.

Screening results (PubChem)
